# Source: PubChem BioAssay AID1508601 (ICCB-Longwood Screening Facility, Harvard Medical School, 2020)
# Among all 5,700 compounds or so, about 85 (1%) were called active. No stated cut-off is given here; in the data, active means p53-positive nuclei above about 36% (passing the limit was not always enough); inactive means the rest. The entries come from a sample that favours actives as a whole.
# Experiments:
# [1] = p53 stabilisation in HPV-positive human cells, imaging, p53-positive nuclei imaging, 24 h, 48 h (AID 1508601); conditions: 24/48 h
# [2] = target: Cellular tumor antigen p53 (Homo sapiens) (UniProt P04637); experiment: as above; conditions: 24/48 h, stronger effect = higher value
# Sequence of Cellular tumor antigen p53 (Homo sapiens) (P04637 whole entry, looked up): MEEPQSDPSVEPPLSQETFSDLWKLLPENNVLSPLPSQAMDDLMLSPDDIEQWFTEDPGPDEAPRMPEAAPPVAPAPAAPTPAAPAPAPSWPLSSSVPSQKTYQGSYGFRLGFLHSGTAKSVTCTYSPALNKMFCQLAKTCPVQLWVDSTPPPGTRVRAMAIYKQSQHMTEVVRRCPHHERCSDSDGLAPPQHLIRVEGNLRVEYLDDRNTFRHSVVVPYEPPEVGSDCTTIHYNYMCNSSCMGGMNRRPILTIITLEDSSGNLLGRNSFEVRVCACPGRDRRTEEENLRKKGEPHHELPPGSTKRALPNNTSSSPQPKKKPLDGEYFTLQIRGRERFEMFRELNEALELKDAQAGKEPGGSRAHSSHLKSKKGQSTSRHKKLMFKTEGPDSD
# [3] = measured here: cell number at 24 h, Library stock concentration: 80 uM
# [4] = measured here: cell number at 24 h, Library stock concentration: 400 uM
# [5] = measured here: cell number at 24 h, Library stock concentration: 2 mM
# [6] = measured here: cell number at 24 h, Library stock concentration: 10 mM
# [7] = measured here: cell number at 48 h, Library stock concentration: 80 uM
# [8] = measured here: cell number at 48 h, Library stock concentration: 400 uM
# [9] = measured here: cell number at 48 h, Library stock concentration: 2 mM
# [10] = measured here: cell number at 48 h, Library stock concentration: 10 mM
# [11] = Library stock concentration: 80 uM
# [12] = Library stock concentration: 400 uM
# [13] = Library stock concentration: 2 mM
# [14] = Library stock concentration: 10 mM
# [15] = measured here: p53 positive nuclei at 24 h, Library stock concentration: 80 uM
# [16] = measured here: p53 positive nuclei at 24 h, Library stock concentration: 400 uM
# [17] = measured here: p53 positive nuclei at 24 h, Library stock concentration: 2 mM
# [18] = measured here: p53 positive nuclei at 24 h, Library stock concentration: 10 mM
# [19] = measured here: cell number at 24 h, Library stock concentration: 3.33 mM
# [20] = measured here: cell number at 48 h, Library stock concentration: 3.33 mM
# [21] = Library stock concentration: 3.33 mM
# [22] = measured here: p53 positive nuclei at 24 h, Library stock concentration: 3.33 mM
# [23] = measured here: cell number at 24 h, concentration not given here
# [24] = measured here: cell number at 48 h, concentration not given here
# [25] = measured here: p53 positive nuclei at 24 h, concentration not given here
# [26] = measured here: cell number at 24 h, Library stock concentration: 46 uM
# [27] = measured here: cell number at 24 h, Library stock concentration: 278 uM
# [28] = measured here: cell number at 24 h, Library stock concentration: 1.67 mM
# [29] = measured here: cell number at 48 h, Library stock concentration: 46 uM
# [30] = measured here: cell number at 48 h, Library stock concentration: 278 uM
# [31] = measured here: cell number at 48 h, Library stock concentration: 1.67 mM
# [32] = Library stock concentration: 46 uM
# [33] = Library stock concentration: 278 uM
# [34] = Library stock concentration: 1.67 mM
# [35] = measured here: p53 positive nuclei at 24 h, Library stock concentration: 46 uM
# [36] = measured here: p53 positive nuclei at 24 h, Library stock concentration: 278 uM
# [37] = measured here: p53 positive nuclei at 24 h, Library stock concentration: 1.67 mM
compound,measurement,setting,value
CN1CCC(c2c(O)cc(O)c3c(=O)cc(-c4ccccc4Cl)oc23)C(O)C1 (centres undefined),"nuclei count, normalised",[1]; [3],79.6%
same,"nuclei count, normalised",[1]; [4],49.2%
same,"nuclei count, normalised",[1]; [5],29.8%
same,"nuclei count, normalised",[1]; [6],27.6%
same,"nuclei count, normalised",[1]; [7],57.1%
same,"nuclei count, normalised",[1]; [8],29.5%
same,"nuclei count, normalised",[1]; [9],16%
same,"nuclei count, normalised",[1]; [10],17.8%
same,"p53-positive nuclei, normalised",[2]; [11],5.98% (inactive)
same,"p53-positive nuclei, normalised",[2]; [12],41.3% (inactive)
same,"p53-positive nuclei, normalised",[2]; [13],13.9% (inactive)
same,"p53-positive nuclei, normalised",[2]; [14],7.27% (inactive)
same,"p53-positive nuclei, normalised",[2]; [15],1.3%
same,"p53-positive nuclei, normalised",[2]; [16],7.22%
same,"p53-positive nuclei, normalised",[2]; [17],0.675%
same,"p53-positive nuclei, normalised",[2]; [18],0.446%
CN1CCC(c2c(O)cc(O)c3c(=O)cc(-c4ccccc4Cl)oc23)C1CO (centres undefined),"nuclei count, normalised",[1]; [3],103%
same,"nuclei count, normalised",[1]; [4],85.7%
same,"nuclei count, normalised",[1]; [5],35.8%
same,"nuclei count, normalised",[1]; [19],33.3%
same,"nuclei count, normalised",[1]; [6],24.1%
same,"nuclei count, normalised",[1]; [7],106%
same,"nuclei count, normalised",[1]; [8],84.1%
same,"nuclei count, normalised",[1]; [9],23.2%
same,"nuclei count, normalised",[1]; [20],26.2%
same,"nuclei count, normalised",[1]; [10],17.3%
same,"p53-positive nuclei, normalised",[2]; [11],0.295% (inactive)
same,"p53-positive nuclei, normalised",[2]; [12],16% (inactive)
same,"p53-positive nuclei, normalised",[2]; [13],66% (active)
same,"p53-positive nuclei, normalised",[2]; [21],49.6% (inactive)
same,"p53-positive nuclei, normalised",[2]; [14],30.8% (inactive)
same,"p53-positive nuclei, normalised",[2]; [15],0.32%
same,"p53-positive nuclei, normalised",[2]; [16],6.89%
same,"p53-positive nuclei, normalised",[2]; [17],3.25%
same,"p53-positive nuclei, normalised",[2]; [22],3.39%
same,"p53-positive nuclei, normalised",[2]; [18],6.32%
CN1CC[C@H](c2c(O)cc(O)c3c(=O)cc(-c4ccccc4Cl)oc23)C(O)C1 (some centres undefined),"nuclei count, normalised",[1]; [3],104%
same,"nuclei count, normalised",[1]; [4],38.3%
same,"nuclei count, normalised",[1]; [5],28.8%
same,"nuclei count, normalised",[1]; [19],19.7%
same,"nuclei count, normalised",[1]; [6],27.3%
same,"nuclei count, normalised",[1]; [7],113%
same,"nuclei count, normalised",[1]; [8],25.6%
same,"nuclei count, normalised",[1]; [9],21.8%
same,"nuclei count, normalised",[1]; [20],16%
same,"nuclei count, normalised",[1]; [10],20.2%
same,"p53-positive nuclei, normalised",[2]; [11],0.113% (inactive)
same,"p53-positive nuclei, normalised",[2]; [12],48.4% (inactive)
same,"p53-positive nuclei, normalised",[2]; [13],4.92% (inactive)
same,"p53-positive nuclei, normalised",[2]; [21],8.28% (inactive)
same,"p53-positive nuclei, normalised",[2]; [14],4.03% (inactive)
same,"p53-positive nuclei, normalised",[2]; [15],-0.107%
same,"p53-positive nuclei, normalised",[2]; [16],2.03%
same,"p53-positive nuclei, normalised",[2]; [17],0.196%
same,"p53-positive nuclei, normalised",[2]; [22],0.472%
same,"p53-positive nuclei, normalised",[2]; [18],0.419%
CCCCC[C@H](O)/C=C/[C@@H]1[C@@H](C/C=C\CCCC(=O)NCC)[C@@H](O)C[C@H]1O,"nuclei count, normalised",[1]; [23],106%
same,"nuclei count, normalised",[1]; [24],102%
same,"p53-positive nuclei, normalised",[2]; concentration not given here,0.015% (inactive)
same,"p53-positive nuclei, normalised",[2]; [25],-0.0692%
O=S(=O)(NO)c1ccccc1,"nuclei count, normalised",[1]; [23],71.3%
same,"nuclei count, normalised",[1]; [24],77%
same,"p53-positive nuclei, normalised",[2]; concentration not given here,0.0111% (inactive)
same,"p53-positive nuclei, normalised",[2]; [25],-0.0732%
O=C(C=Cc1cccc(S(=O)(=O)Nc2ccccc2)c1)NO,"nuclei count, normalised",[1]; [3],108%
same,"nuclei count, normalised",[1]; [4],107%
same,"nuclei count, normalised",[1]; [5],94.6%
same,"nuclei count, normalised",[1]; [19],58%
same,"nuclei count, normalised",[1]; [6],52.5%
same,"nuclei count, normalised",[1]; [7],101%
same,"nuclei count, normalised",[1]; [8],95.8%
same,"nuclei count, normalised",[1]; [9],77.3%
same,"nuclei count, normalised",[1]; [20],40.2%
same,"nuclei count, normalised",[1]; [10],30.4%
same,"p53-positive nuclei, normalised",[2]; [11],3.46% (inactive)
same,"p53-positive nuclei, normalised",[2]; [12],0.535% (inactive)
same,"p53-positive nuclei, normalised",[2]; [13],5.33% (inactive)
same,"p53-positive nuclei, normalised",[2]; [21],46% (active)
same,"p53-positive nuclei, normalised",[2]; [14],76% (active)
same,"p53-positive nuclei, normalised",[2]; [15],0.856%
same,"p53-positive nuclei, normalised",[2]; [16],1.2%
same,"p53-positive nuclei, normalised",[2]; [17],10.1%
same,"p53-positive nuclei, normalised",[2]; [22],51%
same,"p53-positive nuclei, normalised",[2]; [18],64.7%
O=C(/C=C/c1cccc(C(=O)NO)c1)NO,"nuclei count, normalised",[1]; [23],114%
same,"nuclei count, normalised",[1]; [24],107%
same,"p53-positive nuclei, normalised",[2]; concentration not given here,0.114% (inactive)
same,"p53-positive nuclei, normalised",[2]; [25],0.124%
CCCCCCCCc1cccc(NC(=O)C(N)COP(=O)(O)O)c1 (centres undefined),"nuclei count, normalised",[1]; [26],114%
same,"nuclei count, normalised",[1]; [27],118%
same,"nuclei count, normalised",[1]; [28],113%
same,"nuclei count, normalised",[1]; [6],108%
same,"nuclei count, normalised",[1]; [29],110%
same,"nuclei count, normalised",[1]; [30],108%
same,"nuclei count, normalised",[1]; [31],107%
same,"nuclei count, normalised",[1]; [10],101%
same,"p53-positive nuclei, normalised",[2]; [32],-0.108% (inactive)
same,"p53-positive nuclei, normalised",[2]; [33],0.0439% (inactive)
same,"p53-positive nuclei, normalised",[2]; [34],-0.101% (inactive)
same,"p53-positive nuclei, normalised",[2]; [14],-0.166% (inactive)
same,"p53-positive nuclei, normalised",[2]; [35],0.0125%
same,"p53-positive nuclei, normalised",[2]; [36],-0.0546%
same,"p53-positive nuclei, normalised",[2]; [37],-0.0401%
same,"p53-positive nuclei, normalised",[2]; [18],-0.218%
CCCCCCCCCCCCCCCCCCCC(=O)NCCO,"nuclei count, normalised",[1]; [23],110%
same,"nuclei count, normalised",[1]; [24],108%
same,"p53-positive nuclei, normalised",[2]; concentration not given here,-0.151% (inactive)
same,"p53-positive nuclei, normalised",[2]; [25],-0.0865%
CCCCCc1ccc(C=CC(=O)Nc2ccccc2C(=O)O)cc1,"nuclei count, normalised",[1]; [26],113%
same,"nuclei count, normalised",[1]; [27],109%
same,"nuclei count, normalised",[1]; [28],111%
same,"nuclei count, normalised",[1]; [6],109%
same,"nuclei count, normalised",[1]; [29],113%
same,"nuclei count, normalised",[1]; [30],110%
same,"nuclei count, normalised",[1]; [31],110%
same,"nuclei count, normalised",[1]; [10],106%
same,"p53-positive nuclei, normalised",[2]; [32],-0.18% (inactive)
same,"p53-positive nuclei, normalised",[2]; [33],-0.17% (inactive)
same,"p53-positive nuclei, normalised",[2]; [34],-0.244% (inactive)
same,"p53-positive nuclei, normalised",[2]; [14],-0.204% (inactive)
same,"p53-positive nuclei, normalised",[2]; [35],-0.087%
same,"p53-positive nuclei, normalised",[2]; [36],-0.151%
same,"p53-positive nuclei, normalised",[2]; [37],-0.151%
same,"p53-positive nuclei, normalised",[2]; [18],-0.0182%
CCCCc1nc2cc(C=CC(=O)NO)ccc2n1CCN(CC)CC,"nuclei count, normalised",[1]; [3],95.3%
same,"nuclei count, normalised",[1]; [4],95.2%
same,"nuclei count, normalised",[1]; [5],78.6%
same,"nuclei count, normalised",[1]; [19],52.6%
same,"nuclei count, normalised",[1]; [6],51%
same,"nuclei count, normalised",[1]; [7],90.2%
same,"nuclei count, normalised",[1]; [8],86.3%
same,"nuclei count, normalised",[1]; [9],62.7%
same,"nuclei count, normalised",[1]; [20],28.6%
same,"nuclei count, normalised",[1]; [10],28.2%
same,"p53-positive nuclei, normalised",[2]; [11],1.67% (inactive)
same,"p53-positive nuclei, normalised",[2]; [12],3.58% (inactive)
same,"p53-positive nuclei, normalised",[2]; [13],17.7% (inactive)
same,"p53-positive nuclei, normalised",[2]; [21],87.1% (active)
same,"p53-positive nuclei, normalised",[2]; [14],84.9% (active)
same,"p53-positive nuclei, normalised",[2]; [15],5.63%
same,"p53-positive nuclei, normalised",[2]; [16],7.57%
same,"p53-positive nuclei, normalised",[2]; [17],33.7%
same,"p53-positive nuclei, normalised",[2]; [22],71.3%
same,"p53-positive nuclei, normalised",[2]; [18],79.8%
